# Assay results published in the supplement of paper PMC8728848.
# This excerpt belongs to a sample that is enriched for the strongest signals.
# B1: B936 (Bifidobacterium sp) (protein)
# chain: MKNWKKAIALVASAAALVSVAACGPSNAGGSSDSGKKTVGFVAVGPEGGFRTANEKDIQKAFEDAGFDLTYSPTQNNDQQKQIQAFNKFVNDEVDAIILSSTEDSGWDDSLKKAAEAEIPVFTVDRNVDVKDAEAKKAIVAHIGPSNVWCGEQAAEFVNKNFPDGANGFILEGPAGLSVVKDRGTGWGNKVASNVKVLESQSANWSTDEAKTVTAGLLDKYKSDNPQFIFAQNDEMGLGAAQAVDAAGLKGKVKIITIDGTKNALQALVDGDLSYVIEYNPIFGKETAQAVKDYLDGKTVEKDIEIESKTFDAASAKEALDNNTRAY
# Legend:
# Experiment in all cases: glycan array binding signal (z-score within array); higher = stronger binding
# Settings in all cases: glycan notation: IUPAC condensed, linker removed
# [1] = molecular target: Fuc(a1-2)Gal(b1-4)GlcNAc(b1-3)[Fuc(a1-3)[Gal(b1-4)]GlcNAc(b1-6)]Gal(b1-4)Glc
# Procedure, shortened: (§1)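 From the Consortium for Functional Glycomics database, 3228 arrays were curated, keeping only those whose protein sequence was available. Binding is given as a within-array Z-score averaged across arrays sharing a protein sequence and across linkers. Negative Z-scores can be read as non-binding.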
# [2] = molecular target: Fuc(a1-2)Gal(b1-4)[Fuc(a1-3)]GlcNAc(b1-2)[Fuc(a1-2)Gal(b1-4)[Fuc(a1-3)]GlcNAc(b1-4)]Man(a1-3)[Fuc(a1-2)Gal(b1-4)[Fuc(a1-3)]GlcNAc(b1-2)Man(a1-6)]Man(b1-4)GlcNAc(b1-4)GlcNAc
# Procedure, shortened: as §1
# [3] = molecular target: Fuc(a1-2)[Gal(a1-3)]Gal(b1-4)GlcNAc(b1-3)[Fuc(a1-2)[Gal(a1-3)]Gal(b1-4)GlcNAc(b1-6)]GalNAc
# Procedure, shortened: as §1
# [4] = molecular target: Fuc(a1-2)[Gal(a1-3)]Gal(b1-4)[Fuc(a1-3)]GlcNAc(b1-3)GalNAc
# Procedure, shortened: as §1
# [5] = molecular target: Fuc(a1-2)[GalNAc(a1-3)]Gal(b1-3)GlcNAc(b1-6)GalNAc
# Procedure, shortened: as §1
# [6] = molecular target: Fuc(a1-2)[GalNAc(a1-3)]Gal(b1-4)[Fuc(a1-3)]GlcNAc(b1-3)GalNAc
# Procedure, shortened: as §1
# [7] = molecular target: Fuc(a1-3)[Gal(b1-4)]GlcNAc(b1-2)Man(a1-3)[Fuc(a1-3)[Gal(b1-4)]GlcNAc(b1-2)Man(a1-6)]Man(b1-4)GlcNAc(b1-4)[Fuc(a1-6)]GlcNAc
# Procedure, shortened: as §1
# [8] = molecular target: Fuc(a1-3)[Gal(b1-4)]GlcNAc(b1-3)Gal(b1-4)[Fuc(a1-3)]GlcNAc
# Procedure, shortened: as §1
# [9] = molecular target: Fuc(a1-3)[Gal(b1-4)]GlcNAc(b1-6)[Gal(b1-3)GlcNAc(b1-3)]Gal(b1-4)Glc
# Procedure, shortened: as §1
# [10] = molecular target: Fuc(a1-3)[Gal3S(b1-4)]GlcNAc6S
# Procedure, shortened: as §1
# [11] = molecular target: Fuc(a1-3)[GalNAc(b1-4)]GlcNAc6S
# Procedure, shortened: as §1
# [12] = molecular target: Gal(a1-3)Gal(b1-3)GlcNAc(b1-2)Man(a1-3)[Gal(a1-3)Gal(b1-3)GlcNAc(b1-2)Man(a1-6)]Man(b1-4)GlcNAc(b1-4)GlcNAc
# Procedure, shortened: as §1
# [13] = molecular target: Gal(a1-3)Gal(b1-3)[Fuc(a1-4)]GlcNAc(b1-2)Man(a1-3)[Gal(a1-3)Gal(b1-3)[Fuc(a1-4)]GlcNAc(b1-2)Man(a1-6)]Man(b1-4)GlcNAc(b1-4)GlcNAc
# Procedure, shortened: as §1
# [14] = molecular target: Gal(a1-3)Gal(b1-4)GlcNAc
# Procedure, shortened: as §1
# [15] = molecular target: Gal(a1-4)Gal(b1-4)GlcNAc(b1-2)Man(a1-3)[Gal(a1-4)Gal(b1-4)GlcNAc(b1-2)Man(a1-6)]Man(b1-4)GlcNAc(b1-4)GlcNAc
# Procedure, shortened: as §1
# [16] = molecular target: Gal(b1-3)Gal(b1-4)GlcNAc
# Procedure, shortened: as §1
# [17] = molecular target: Gal(b1-3)GalNAc
# Procedure, shortened: as §1
# [18] = molecular target: Gal(b1-3)GlcNAc(b1-3)Gal(b1-4)Glc
# Procedure, shortened: as §1
# [19] = molecular target: Gal(b1-3)GlcNAc(b1-3)Gal(b1-4)GlcNAc
# Procedure, shortened: as §1
# [20] = molecular target: Gal(b1-3)[Fuc(a1-4)]GlcNAc(b1-2)Man
# Procedure, shortened: as §1
# [21] = molecular target: Gal(b1-3)[Fuc(a1-4)]GlcNAc(b1-3)Gal(b1-3)[Fuc(a1-4)]GlcNAc
# Procedure, shortened: as §1
# [22] = molecular target: Gal(b1-3)[Fuc(a1-4)]GlcNAc(b1-6)GalNAc
# Procedure, shortened: as §1
# [23] = molecular target: Gal(b1-4)GlcNAc(b1-2)[Gal(b1-4)GlcNAc(b1-4)]Man(a1-3)[Gal(b1-4)GlcNAc(b1-2)Man(a1-6)]Man(b1-4)GlcNAc(b1-4)GlcNAc
# Procedure, shortened: as §1
binder,measurement,setting,value
B1,glycan array binding signal (z-score),[1],-0.124
same,glycan array binding signal (z-score),[2],0.564
same,glycan array binding signal (z-score),[3],-0.277
same,glycan array binding signal (z-score),[4],-0.217
same,glycan array binding signal (z-score),[5],0.424
same,glycan array binding signal (z-score),[6],-0.006
same,glycan array binding signal (z-score),[7],0.198
same,glycan array binding signal (z-score),[8],-0.555
same,glycan array binding signal (z-score),[9],-0.786
same,glycan array binding signal (z-score),[10],0.399
same,glycan array binding signal (z-score),[11],-0.367
same,glycan array binding signal (z-score),[12],2.85
same,glycan array binding signal (z-score),[13],2.05
same,glycan array binding signal (z-score),[14],-0.375
same,glycan array binding signal (z-score),[15],2.19
same,glycan array binding signal (z-score),[16],11.1
same,glycan array binding signal (z-score),[17],4.57
same,glycan array binding signal (z-score),[18],1.71
same,glycan array binding signal (z-score),[19],4.33
same,glycan array binding signal (z-score),[20],1.8
same,glycan array binding signal (z-score),[21],-0.183
same,glycan array binding signal (z-score),[22],1.04
same,glycan array binding signal (z-score),[23],-0.689
